APP 5UTR inh: APP translation inhibition; SH-SY5Y APP 5'UTR-luciferase reporter, luminescence; inhibition, % at 2 µM; hit rate 0.82% among 190,000;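 active = inhibition above a set limit, derived from the sample mean plus 3 SD, cut at about 45% in these data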
aSyn 5UTR inh: MLPCN primary screen, SNCA 5' untranslated region; alpha-synuclein 5'UTR reporter, inhibitor activity; inhibition, % (tested at 7.5 µM); hit rate 0.82% among 300,000; in the data active = inhibition above about 60%;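 note: H4 neuroglioblastoma cells stably carrying SNCA 5'UTR luciferase fusion; 0% = DMSO wells and 100% = positive control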
IEC-6 tox-1: IEC-6 cytotoxicity, counter-screen for KLF5 inhibitors. luminescence viability. inhibition, % at 5 µM. hit rate 0.78% among 290,000;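 note: 0% = plate median of test compound wells and 100% = cytotoxic reference compound wells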
KLF5 inhibitor: suppresses KLF5 promoter-driven expression; DLD-1 KLF5 promoter-luciferase reporter, luminescence; inhibition, % at 5 µM; hit rate 0.23% among 290,000; AID 1700;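 active = inhibition above a per-plate limit of that plate's mean compound inhibition plus 3 SD, cut at about 60% in these data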;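 note: 0% = DMSO wells and 100% = LY294002 at 200 µM; higher means less KLF5 promoter-driven luciferase light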
Ba/F3 V617F tox: loss of viability in JAK2V617F-driven Ba/F3 cells | Ba/F3 EpoR-JAK2V617F viability, ATP luminescence | inhibition, % at 5.6 µM | hit rate 1.1% among 220,000 | AID 1446;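 active = inhibition above the campaign mean plus 3 SD over all tested compounds, cut at about 24% in these data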;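 note: cytokine-independent growth of Ba/F3 cells driven by EpoR plus mutant JAK2; 0% = DMSO-treated cells and 100% = JAK inhibitor I control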
BaF3 tox: counter-screen for JAK2V617F inhibitors: parental Ba/F3 viability inhibitors; AID 1486; CellTiter-Glo ATP luminescence; hit rate 1.1% among 220,000; inhibition, % at 5.6 µM;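 active = inhibition above a per-campaign cutoff, the mean inhibition of all tested compounds plus 3 SD, cut at about 27% in these data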;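 note: 0% = DMSO wells and 100% = JAK Inhibitor I control wells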
KLF5 confirm: KLF5 inhibition, confirmation assay | shares compounds with KLF5 inhibitor | DLD-1 KLF5 promoter firefly luciferase reporter, luminescence | inhibition, % at 4 µM | hit rate 79% among 610;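 active = inhibition above a set limit taken from the earlier primary screen, cut at about 63% in these data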;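 note: 0% = DMSO wells and 100% = LY294002 at 200 µM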
IEC-6 tox-2: kills rat IEC-6 cells in KLF5 counter-screen; shares compounds with KLF5 inhibitor; IEC-6 rat intestinal cells, viability luminescence; hit rate 56% among 610; inhibition, % at 4 µM; in the data active = inhibition above about 23%;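 note: cells exposed to compounds for 48 hours before viability read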
IEC-6 cytotox cf: IEC-6 cytotoxicity, confirmation assay. shares compounds with IEC-6 tox-1. IEC-6 rat intestinal epithelial viability, luminescence. inhibition, % at 5 µM. hit rate 63% among 1,900. AID 1907;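 note: 0% = vehicle and 100% = reference cytotoxic drug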
* hit, by the source's call; · = no result given. Sampled rows, rich in hits. Any-hit rate of the full collection: about 2.2%. Cut-off read from the data, not from the text of the source, unless noted: active = inhibition above about 22%; inactive = the rest.

SMILES	APP 5UTR inh	aSyn 5UTR inh	IEC-6 tox-1	KLF5 inhibitor	Ba/F3 V617F tox	BaF3 tox	KLF5 confirm	IEC-6 tox-2	IEC-6 cytotox cf
O=C1c2cccc3c([N+](=O)[O-])ccc(c23)C(=O)N1O	·	-35	85*	-22	·	·	·	·	11
CCOc1cccc(C2/C(=C(/O)c3ccc4c(c3)CC(C)O4)C(=O)C(=O)N2Cc2cccnc2)c1 (centres undefined)	·	13	-13	-31	·	·	·	·	·
COc1ccc(/C=N/NC(=O)CCn2cnc(-c3ccccc3)c2-c2ccccc2)cc1OC	80*	4	71*	35	58*	63*	·	·	46*
CCN1CCN(c2ccc(S(=O)(=O)N3CCCCC3)cc2NC(=O)c2ccc([N+](=O)[O-])o2)CC1	·	-32	·	·	·	·	·	·	·
O=C(CCc1ccccc1)Nc1cc2c3c(c1)CC(=O)N3CCC2	·	3	·	·	·	·	·	·	·
COc1cc(-c2noc(C)c2/C=C/c2ccc(C(=O)O)cc2)cc(OC)c1OC	·	7	-5	-5	·	·	·	·	·
OC(Cn1ccnc1)c1ccc(Cl)cc1Cl (centres undefined)	3	19	2	-12	-1	6	·	·	·
O=C(O)CCCN=Cc1c(O)c2ccccc2oc1=O	-5	36	-4	-12	-2	6	·	·	·
O=c1nccc(N/N=C/c2ccccc2O)[nH]1	·	-4	96*	88*	·	·	-4	11	16
O=C(Cn1ncc(Cl)c(Cl)c1=O)N1CCc2ccccc21	95*	135*	41*	4	6	-7	·	·	21
CCC(Oc1ccccc1)C(=O)Nc1cc(C(F)(F)F)ccc1N1CCOCC1 (centres undefined)	·	7	·	·	·	·	·	·	·
C/C(=N\NC(=O)c1n[nH]c2c1CCC2)c1cccs1	·	107*	81*	75*	72*	73*	71*	3	17
O=C(N/N=C/c1ccccc1O)c1ccc2c(c1)OCO2	·	-47	76*	72*	·	·	4	12	19
COCCCNC(=S)Nc1cc2oc3ccccc3c2cc1OC	·	0	34*	16	·	·	·	·	22*
COc1ccc(Cl)cc1NC(=O)CN(C)CC(=O)Nc1ccc(Br)cc1	8	10	-1	-16	5	8	·	·	·
O=C(N/N=C/c1cccnc1)c1ccc([N+](=O)[O-])cc1	4	14	2	-13	-3	1	·	·	·
CNC(=O)C(=O)NCCN1CCN(S(=O)(=O)c2ccc3ccccc3c2)CC1	·	-14	5	-31	·	·	·	·	·
COc1ccc(/C=N/NC(=O)c2ccn[nH]2)cc1COc1ccc([N+](=O)[O-])c(C)c1	·	19	6	-43	-3	2	·	·	·
Cc1ccc(N=CC=C2OC(C)(C)C(C)(C)O2)c(C)c1	3	-20	4	-6	3	10	·	·	·
CC(=O)c1c(C)oc2c1C(=O)c1ccccc1C2=O	2	-62	3	-12	-1	8	·	·	·
Cc1nc2c(-c3ccc(F)cc3)c(C)nn2c(C)c1CCC(=O)Nc1ccccc1	·	24	2	-13	-2	1	·	·	·
CN1/C(=C/C=C(/C#N)C(N)=O)C(C)(C)c2ccccc21	68*	-146	47*	69*	78*	62*	60	36*	44*
CCOc1ccc(C(=O)COC(=O)c2cc(=O)[nH]c3ccccc23)cc1	·	-13	·	·	·	·	·	·	·
O=C(N/N=C/c1cc(Br)cc(Br)c1O)c1ccncc1	26	36	24*	78*	4	-5	88*	40*	14
CCOc1ccccc1NS(=O)(=O)c1ccc(-c2cnc(C3CC3)o2)cc1	·	20	90*	78*	·	·	83*	64*	59*
SMILES	APP 5UTR inh	aSyn 5UTR inh	IEC-6 tox-1	KLF5 inhibitor	Ba/F3 V617F tox	BaF3 tox	KLF5 confirm	IEC-6 tox-2	IEC-6 cytotox cf
Cc1cccc2c(C(=O)N3CCN(c4ccccc4)CC3)cc(-c3ccncc3)nc12	·	94*	71*	64*	·	·	71*	46*	53*
CCOC(=O)c1[nH]c(C)c(C(=O)c2cc(F)ccc2F)c1C	95*	74*	88*	51	63*	78*	·	·	65*
COC(=O)c1ccc(C(=O)NC2CCCc3c2cnn3-c2ccc(C)c(C)c2)cc1 (centres undefined)	·	104*	76*	68*	·	·	76*	55*	58*
CCOc1ccc(S(=O)(=O)n2cc(F)c(=O)[nH]c2=O)cc1	4	14	86*	11	44*	60*	·	·	13
COc1ccc(C)cc1S(=O)(=O)Nc1ccc2c(c1)N(C(C)=O)CCC2	·	-1	·	·	·	·	·	·	·
O=C1CCCN1c1ccc(N2CCCC2=O)cc1	·	27	-2	-33	·	·	·	·	·
COc1cccc(-c2nnc3n2N=C(c2cc(OC)ccc2OC)CS3)c1	-9	29	-4	-8	-1	0	·	·	·
COc1cccc(Cn2c(NCc3cccnc3)nc3c2c(=O)n(C)c(=O)n3C)c1	33	71*	88*	84*	91*	90*	97*	70*	81*
O=C(Nc1ccc(OC(F)F)cc1)c1ncc(Cl)c(Cl)c1Cl	2	-54	10	23	-2	0	·	·	·
CCOc1ccc2[nH]c(C(=O)N/N=C/c3ccc(OC)cc3)cc2c1	·	76*	84*	66*	·	·	73*	58*	58*
CNc1nc2cc([N+](=O)[O-])c([N+](=O)[O-])cc2nc1NC	-18	9	40*	-32	75*	69*	·	·	34*
CCCCCC(=O)N[C@@H](c1ccccc1)[C@@H](O)C(=O)O[C@H]1C[C@@]2(O)[C@@H](OC(=O)c3ccccc3)C3[C@](C)(C(=O)[C@H](OC(C)=O)C(=C1C)C2(C)C)[C@@H](O)C[C@H]1OC[C@@]31OC(C)=O (some centres undefined)	·	87*	96*	66*	·	·	84*	88*	86*
CCC(=O)N1CCN(c2ccc(Cl)cc2NC(=O)c2ccc([N+](=O)[O-])o2)CC1	·	-58	34*	-25	·	·	·	·	8
Nn1c(SCC(=O)NCC2CCCO2)nnc1-c1ccc(OC(F)F)cc1 (centres undefined)	·	7	·	·	·	·	·	·	·
CCc1ccc(CNC(=O)CCS(=O)(=O)Cc2ccc(C)cc2)cc1	·	24	-1	-18	·	·	·	·	·
